Reference: PubChem BioAssay (EPA / NIEHS)
Results filed as inconclusive are left out. Where a structure was tested more than once in an assay, its records may differ in their call. The source made the active and inactive calls. Rule for the calls: active = hit-call score of the fitted dose curve at least 0.9, where 1 is the maximum; inconclusive = response in the unintended direction; inactive = score below 0.9.

Columns and labels:
[1] = ATG_XTT_Cytotoxicity: Cytotoxicity Assessment in the Attagene TRANS-FACTORIAL HepG2 Assay (AID 2283584)
Procedure, shortened: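 XTT readout of cell number in transfected HepG2 cells, 24 h post-dosing; DMSO serves as negative control and baseline, with activity taken as loss of viability signal.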

[2] = Tanguay_ZF_120hpf_MORT_legacy: (Legacy) Oregon State University Tanguay Lab 120 Hour Post-fertilization zebrafish Assay for Mortality (AID 2283633);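 for AC50: fitted as increase in binary mortality versus DMSO negative control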
Procedure, shortened: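 Brightfield scoring of embryo death (binary) at 24 and 120 hpf; static exposure 6–120 hpf, 28C, sealed and foil-covered. Pronase-dechorionated 5D wild-type larvae, single embryo per well. DMSO 0.64% v/v; trimethyltin chloride 5uM positive control.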

[3] = Tanguay_ZF_120hpf_YSE_legacy: (Legacy) Oregon State University Tanguay Lab 120 Hour Post-fertilization zebrafish Assay for Yolk Sac Edema (AID 2283634)
Procedure, shortened: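 Binary brightfield scoring of yolk sac edema at 120 hpf; DMSO baseline, gain-of-signal fitting. Dechorionated 5D larvae, one per well, static exposure 6–120 hpf, 28C, 0.64% DMSO. Dead embryos not scored.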

[4] = Tanguay_ZF_120hpf_AXIS_legacy: (Legacy) Oregon State University Tanguay Lab 120 Hour Post-fertilization zebrafish Assay for Body Axis Malformation (AID 2283635)
Procedure, shortened: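 Embryos: 5D wild-type, pronase-dechorionated 4 hpf; static exposure 6–120 hpf, 28C, sealed, dark, 1 embryo/well, 0.64% DMSO. 120 hpf axis malformation scored present/absent; dead embryos excluded. Analysed as gain of signal vs DMSO.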

[5] = Tanguay_ZF_120hpf_EYE_legacy: (Legacy) Oregon State University Tanguay Lab 120 Hour Post-fertilization zebrafish Assay for Eye Malformation (AID 2283636);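 note: binary presence or absence of eye malformation scored by brightfield in 120 hpf larvae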
Procedure, shortened: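 5D wild-type embryos, pronase-dechorionated at 4 hpf; static exposure 6–120 hpf, 28C, dark; DMSO 0.64% final; 5uM trimethyltin chloride positive control. Binary eye-defect scoring at 120 hpf; dead embryos not scored.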

[6] = Tanguay_ZF_120hpf_SNOU_legacy: (Legacy) Oregon State University Tanguay Lab 120 Hour Post-fertilization zebrafish Assay for Snout Malformation (AID 2283637)
Procedure, shortened: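 Binary brightfield scoring of snout malformation at 120 hpf. Dechorionated 5D wild-type embryos, one per well, static exposure from 6 hpf at 28C, sealed and dark; final DMSO 0.64% (vol/vol), DMSO as baseline; 5uM trimethyltin chloride positive control.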

[7] = Tanguay_ZF_120hpf_JAW_legacy: (Legacy) Oregon State University Tanguay Lab 120 Hour Post-fertilization zebrafish Assay for Jaw Malformation (AID 2283638);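 for AC50: active means more embryos with jaw malformation than DMSO controls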
Procedure, shortened: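 Binary jaw-malformation calls at 120 hpf by brightfield imaging; DMSO (0.64% v/v) = baseline. Embryos: 5D wild-type, pronase-dechorionated, one per well from 6 hpf, static exposure, 28C, sealed, dark.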

[8] = Tanguay_ZF_120hpf_OTIC_legacy: (Legacy) Oregon State University Tanguay Lab 120 Hour Post-fertilization zebrafish Assay for Otic Vesicle Malformation (AID 2283639)
Procedure, shortened: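 Wild-type zebrafish larvae, whole-embryo exposure from early stage to 120 hpf at 28C. Binary brightfield scoring of otic vesicle morphology, fitted in the positive direction against the DMSO baseline.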

[9] = Tanguay_ZF_120hpf_PE_legacy: (Legacy) Oregon State University Tanguay Lab 120 Hour Post-fertilization zebrafish Assay for Pericardial Edema (AID 2283640)
Procedure, shortened: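 Static waterborne exposure, 5D wild-type embryos, 28C, to 120 hpf; final DMSO 0.64% (vol/vol). Binary PE call at 120 hpf by brightfield; fitted upward vs DMSO baseline. 5uM trimethyltin chloride as positive control.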

[10] = Tanguay_ZF_120hpf_BRAI_legacy: (Legacy) Oregon State University Tanguay Lab 120 Hour Post-fertilization zebrafish Assay for Brain Malformation (AID 2283641)
Procedure, shortened: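 Read-out: binary brain morphology call at 120 hpf (brightfield), fitted in gain-of-signal direction vs DMSO. Wild-type Tropical 5D embryos, static exposure, 28C, 0.64% DMSO final; 5uM trimethyltin chloride as positive control.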

[11] = Tanguay_ZF_120hpf_SOMI_legacy: (Legacy) Oregon State University Tanguay Lab 120 Hour Post-fertilization zebrafish Assay for Somite Malformation (AID 2283647)
Procedure, shortened: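 Binary brightfield scoring of somite defects at 120 hpf in 5D wild-type larvae; one dechorionated embryo per well, static exposure from 6 hpf, 28C, sealed and dark. Final DMSO 0.64%; trimethyltin chloride 5uM positive control.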

[12] = TOX21_p53_BLA_p2_viability: Viability Assessment in the Tox21 HCT-116 p53 Agonism Beta-lactamase Assay, Phase 2 (AID 2283591);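 note: actives lower the ATP signal meaning cytotoxicity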
Procedure, shortened: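 HCT116 p53-bla cells, 4000/well, dosed after 5 h plating (217-fold dilution of DMSO stocks) and incubated 16 h at 37C. Viability taken as cellular ATP by CellTiter-Glo luminescence after 30 min RT; signal loss marks cytotoxicity.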

[13] = biological target: Cellular tumor antigen p53 (Homo sapiens) (UniProt P04637); experiment: TOX21_p53_BLA_p2_ratio: Tox21 HCT-116 p53 Agonism Beta-lactamase Assay, Ratio, Phase 2 (AID 2283592)
Chain of Cellular tumor antigen p53 (Homo sapiens) (P04637 whole entry, looked up): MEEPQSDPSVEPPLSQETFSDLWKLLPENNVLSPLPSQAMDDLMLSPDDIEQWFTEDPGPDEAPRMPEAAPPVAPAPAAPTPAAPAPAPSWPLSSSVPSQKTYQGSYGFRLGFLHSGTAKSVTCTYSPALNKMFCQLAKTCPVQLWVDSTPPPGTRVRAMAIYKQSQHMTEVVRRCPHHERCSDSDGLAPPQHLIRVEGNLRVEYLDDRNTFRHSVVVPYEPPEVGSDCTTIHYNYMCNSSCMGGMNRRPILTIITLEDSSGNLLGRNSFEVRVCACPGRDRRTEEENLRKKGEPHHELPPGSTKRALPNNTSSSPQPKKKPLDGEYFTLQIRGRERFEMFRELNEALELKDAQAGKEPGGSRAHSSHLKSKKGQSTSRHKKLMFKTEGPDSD
Procedure, shortened: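 Readout: blue/green (460/530 nm) FRET emission ratio after 2 h CCF4-AM loading at room temperature, excitation 405 nm. HCT116 p53 bla cells, 16 h compound exposure at 37C, 5% CO2; agonist direction fitted against DMSO baseline.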

[14] = TOX21_p53_BLA_p3_viability: Viability Assessment in the Tox21 HCT-116 p53 Agonism Beta-lactamase Assay, Phase 3 (AID 2283593);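 note: cells exposed to compound for 16 h before reading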
Procedure, shortened: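 HCT116 cells, 4000/well, dosed 5 h after plating by pin transfer (217-fold dilution from DMSO stock) and incubated 16 h at 37C, 5% CO2. Viability read as ATP luminescence with CellTiter-Glo after 30 min at room temperature.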

[15] = TOX21_p53_BLA_p4_viability: Viability Assessment in the Tox21 HCT-116 p53 Agonism Beta-lactamase Assay, Phase 4 (AID 2283597);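 note: hits lower the luminescence signal meaning cytotoxicity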
Procedure, shortened: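 ATP content by CellTiter-Glo luminescence, 30 min RT, read after the beta-lactamase ratio step. Cells: HCT116, 4000/well, compound added after 5 h, exposure 16 h at 37C. Signal loss = reduced viability.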

[16] = biological target: Cellular tumor antigen p53 (Homo sapiens) (UniProt P04637); experiment: TOX21_p53_BLA_p5_ratio: Tox21 HCT-116 p53 Agonism Beta-lactamase Assay, Ratio, Phase 5 (AID 2283599)
Procedure, shortened: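 HCT-116 p53-bla cells (4000/well) plated 5 h, dosed with compound (217-fold DMSO dilution) for 16 h at 37 C; CCF4-AM substrate 2 h at room temperature. Activity is the 460/530 nm emission ratio (405 nm excitation), fitted in gain-of-signal direction versus DMSO.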

[17] = TOX21_p53_BLA_p5_viability: Viability Assessment in the Tox21 HCT-116 p53 Agonism Beta-lactamase Assay, Phase 5 (AID 2283600)
Procedure, shortened: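 ATP luminescence (CellTiter-Glo, 30 min, RT) served as the viability read-out, with loss of signal indicating cytotoxicity. Compounds in DMSO were pinned at a 217-fold dilution onto 4000 cells/well and incubated 16 h, 37C.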

[18] = biological target: Cellular tumor antigen p53 (Homo sapiens) (UniProt P04637); experiment: TOX21_p53_BLA_p4_ratio: Tox21 HCT-116 p53 Agonism Beta-lactamase Assay, Ratio, Phase 4 (AID 2283601)
Procedure, shortened: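 HCT-116 p53 beta-lactamase reporter cells (4000/well) preincubated 5 h, then compound (217-fold dilution of DMSO stock) for 16 h at 37C. CCF4-AM substrate added 2 h at room temperature; 460/530 nm emission ratio fitted upward versus DMSO.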

[19] = biological target: Cellular tumor antigen p53 (Homo sapiens) (UniProt P04637); experiment: TOX21_p53_BLA_p3_ratio: Tox21 HCT-116 p53 Agonism Beta-lactamase Assay, Ratio, Phase 3 (AID 2283596)
Procedure, shortened: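 Cells were seeded at 4000/well, rested 5 h at 37C, then dosed with DMSO compound solutions (217-fold dilution) for 16 h. CCF4-AM substrate was loaded for 2 h at room temperature, and the 460/530 nm emission ratio was fitted for gain of signal versus DMSO.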

Measured: AC50

NC=O
not listed: [12] | [13] | [14] | [15] | [16] | [17] | [18] | [19]
inactive: all other assays above

NC(=Nc1ccccc1)Nc1ccccc1
not listed: [1] | [19]
inactive: all other assays above

CC(=O)O
inactive: [1] | [2] | [3] | [4] | [5] | [7] | [8] | [9] | [10] | [11]

CCCCCCC(C=O)=Cc1ccccc1
not listed: [12] | [13] | [14] | [15] | [16] | [17] | [18] | [19]
inactive: all other assays above

CCc1cc(C2=C(C(=O)O)N(c3ccccc3C(F)(F)F)S(=O)(=O)c3ccccc32)cc2c1OCO2
active: [12] 73.7 µM | [15] 68 µM | [18] 75.1 µM
not listed: [1] | [8] | [11]
inactive: all other assays above

Nc1nc(=S)c2[nH]cnc2[nH]1
inactive: [1] | [2] | [3] | [4] | [5] | [6] | [7] | [9]

C#CC(O)C(CC)CCCC (stereo not given)
inactive: [2] | [3] | [4] | [5] | [6] | [7] | [8] | [9] | [10]

CC(C)COC(=O)CCCCC(=O)OCC(C)C
inactive: [1] | [2] | [3] | [4] | [5] | [6] | [7] | [8] | [10] | [11]

OCC(O)CO
inactive: [2] | [3] | [4] | [5] | [6] | [7] | [8] | [9] | [10] | [11]

O=C(O)c1[nH]n(-c2ccc(S(=O)(=O)O)cc2)c(=O)c1N=Nc1ccc(S(=O)(=O)O)cc1
inactive: [13] | [14] | [19] | [15] | [16] | [17] | [2] | [3] | [4] | [5] | [6] | [7] | [8] | [9] | [10] | [11]
active: [13] 0.000189 µM | [19] 0.0528 nM | [16] 0.0652 nM | [18] 6.18e-05 µM

CC(=O)[C@@]1(O)CC[C@H]2[C@@H]3CCC4=CC(=O)CC[C@]4(C)[C@H]3CC[C@@]21C
not listed: [12] | [13] | [14] | [15] | [16] | [17] | [18] | [19]
inactive: all other assays above

CC(C)(C)c1ccccc1
active: [2] 13.1 µM | [6] 5.01 µM | [7] 4.3 µM
not listed: [12] | [13] | [18]
inactive: all other assays above

CC(C)c1cccc(C(C)C)c1NC(=O)NS(=O)(=O)c1cc(C(C)(C)O)co1
inactive: [18] | [2] | [3] | [5] | [6] | [7] | [8] | [9] | [10]

O=NO
inactive: [2] | [3] | [4] | [5] | [6] | [9] | [11]

Cc1cn([C@H]2C=C[C@@H](CO)O2)c(=O)[nH]c1=O
not listed: [12] | [13] | [14] | [15] | [16] | [17] | [18] | [19]
inactive: all other assays above

CCCCOC(=O)CCCCC(=O)OCCCC
inactive: [2] | [3] | [6] | [8] | [9] | [10] | [11]

CSc1ccc(Oc2ccc(S(N)(=O)=O)cc2CN(C)C)cc1C
inactive: [2] | [3] | [4] | [5] | [6] | [7] | [8] | [9] | [10] | [11]

CC(C)c1cccc(C(C)C)c1
inactive: [2] | [4] | [5] | [7] | [8] | [9] | [10]

CO[C@@H]1COCC[C@@H]1N[C@@H]1CC[C@@](C(=O)N2CCc3ncc(C(F)(F)F)cc3C2)(C(C)C)C1
not listed: [1] | [13] | [15] | [16] | [18] | [19]
inactive: all other assays above

CC(COCC(C)OC(=O)c1ccccc1)OC(=O)c1ccccc1 (stereo not given)
inactive: [2] | [3] | [4] | [5] | [6] | [7] | [8] | [10] | [11]

CC(=O)O[C@]1(C(C)=O)CC[C@H]2[C@@H]3C=C(Cl)C4=CC(=O)[C@@H]5C[C@@H]5[C@]4(C)[C@H]3CC[C@@]21C
not listed: [12] | [13] | [14] | [15] | [16] | [17] | [18] | [19]
inactive: all other assays above

CC(=O)OCC(COC(C)=O)OC(C)=O
inactive: [1] | [2] | [3] | [5] | [6] | [7] | [8] | [9] | [10] | [11]

CN(C)C(=O)NC1(c2ccccc2)CCN(CCC[C@]2(c3ccc(Cl)c(Cl)c3)CCCN(C(=O)c3ccccc3)C2)CC1
not listed: [1] | [16]
inactive: all other assays above
